CYP2C19 act: cytochrome P450 2C19 (human) activation. P33261. recombinant CYP2C19, luciferin-H EGE luminescence; active compounds read high; 0 = fully inhibited enzyme, 1 = untreated enzyme. activation factor at 5 µM. 96,000 tested, under 10 active. AID 1025;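 active means activation factor of at least 2 at 5 µM in the primary screen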
Target sequence (P33261 whole entry, looked up): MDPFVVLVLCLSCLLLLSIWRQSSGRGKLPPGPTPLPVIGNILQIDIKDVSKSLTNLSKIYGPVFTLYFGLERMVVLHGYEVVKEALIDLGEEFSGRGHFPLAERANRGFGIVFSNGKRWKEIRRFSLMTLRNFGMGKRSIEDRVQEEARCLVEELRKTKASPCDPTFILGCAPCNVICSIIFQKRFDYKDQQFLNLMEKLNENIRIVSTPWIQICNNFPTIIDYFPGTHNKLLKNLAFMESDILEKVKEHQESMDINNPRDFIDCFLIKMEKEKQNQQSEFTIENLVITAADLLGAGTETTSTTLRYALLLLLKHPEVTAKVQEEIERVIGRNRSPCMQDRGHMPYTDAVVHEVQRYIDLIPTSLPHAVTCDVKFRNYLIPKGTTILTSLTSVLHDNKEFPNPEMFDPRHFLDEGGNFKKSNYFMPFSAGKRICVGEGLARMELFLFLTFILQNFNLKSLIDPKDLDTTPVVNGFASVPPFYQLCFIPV
CYP2C9 inh: human CYP2C9 inhibition. P11712. CYP2C9 Supersomes, luciferin-H conversion, luminescence. inhibition, % at 5 µM. hit rate 20% among 96,000;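 active means blocking of liver enzyme CYP2C9 beyond about 50% at 5 µM, limit read from the data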
CYP2C19 inhib: human CYP2C19 inhibition. hit rate 21% among 96,000. inhibition, % at 5 µM. CYP2C19 Supersomes, luciferin-H EGE luminescence, 30 min. P33261;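 active means CYP2C19 inhibition above a set limit at 5 µM in the primary screen, cut at about 50% in these data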
CYP2C9 activ: increases human cytochrome P450 2C9 activity; P11712; recombinant CYP2C9, luciferin-H conversion, luminescence; active compounds read high; factor 1 = untreated enzyme, 0 = blocked; activation factor at 5 µM; hit rate 1.4% among 96,000;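 active means activation factor of 2 or more for CYP2C9 at a 5 µM dose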
Cav32 inh: inhibitors of human Cav3.2 T-type calcium channel. Cav3.2-expressing cells, Fluo-4 calcium fluorescence FDSS; active compounds read low. B-score at 10 µM. hit rate 4% among 100,000;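 active means single-dose well whose peak fluorescence ratio is a statistical outlier from its plate by either plate-standardised score or position-corrected B-score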
Large screens that a line does not name were inactive. Compounds with a hit are over-represented: about 27% of the library has one in this group of screens.

CCOC(=O)C1=C(c2cccc(Oc3ccccc3)c2)NC(=S)NC1C (configuration not stated)	CYP2C9 inh 99, CYP2C19 inhib 100, Cav32 inh -8.3
COc1ccc(S(=O)(=O)N(C)CC(=O)NCCC2=CCCCC2)cc1	CYP2C9 activ 2.4
CCC(C)COC(=O)C(C#N)c1nc2ccccc2nc1N1CCCCC1 (configuration not stated)	CYP2C9 inh 66
COc1ccc(-c2nsc3c(SCC(=O)Nc4cc(C)ccc4C)ncnc23)cc1	none
O=C(O)c1cn[nH]c1-n1cnnn1	none
O=C(c1ccco1)N1CCN(/C(=N/S(=O)(=O)c2cccs2)c2ccccc2Cl)CC1	none
COc1cc(C2Nc3ccc4ncccc4c3C3=C2C(=O)CCC3)cc(OC)c1O (configuration not stated)	CYP2C9 inh 82.9
CCCCC(=O)Nc1cccc(NC(=O)c2ccccc2Br)c1	CYP2C9 inh 73, CYP2C19 inhib 58
COc1c(N)c2ccccc2[nH]c1=O	none (no result: Cav32 inh)
N#CC1=C(SCc2ccccc2)NC(=O)CC1c1ccco1 (configuration not stated)	CYP2C9 inh 71
Cc1ccc(Cl)cc1N1CCN(C(=O)c2ccc(CN3CCOCC3)cc2)CC1	CYP2C9 inh 67, CYP2C19 inhib 60
CCOC(=O)c1cccc(NC(=O)CN2CCN(c3ccc(OC)cc3)CC2)c1	CYP2C9 inh 73, CYP2C19 inhib 54
O=C(Cn1cnc2c(cnn2-c2ccc(Cl)cc2)c1=O)NCCc1ccccc1	none
CCN(CC)N=Nc1[nH]nc2nc(C)cc(C)c12	none
CCOC(=O)N1CCN(c2cc(=O)n(-c3cccc(Br)c3)c(=O)[nH]2)CC1	none
Cc1cc(Cl)ccc1OCCCC(=O)N1CCN(C(=O)c2ccco2)CC1	CYP2C19 inhib 65
CNC(=S)N/N=C(\C)c1ccc(-n2ccnc2)cc1	CYP2C9 inh 100, CYP2C19 inhib 99
CC1CN(S(=O)(=O)c2ccc(Cl)c(C(F)(F)F)c2)CC(C)O1 (configuration not stated)	CYP2C9 activ 2.3
COc1ccc(-n2c(Cc3cccn3C)nnc2SCC(=O)NCc2ccc(F)cc2)cc1	CYP2C19 inhib 89.3, Cav32 inh -7.11
CCOC(=O)NCCc1ccc(OC)cc1	CYP2C9 inh 64, CYP2C19 inhib 83
COc1ccc(-c2cc(C(=O)N(C)Cc3ccccc3)no2)cc1OC	CYP2C9 inh 50
CCc1nnc(NS(=O)(=O)c2ccc(N/C=C\C(=O)c3ccc(C)cc3)cc2)s1	CYP2C9 inh 88
CCc1cc2cc3c(cc2nc1SCC(=O)Nc1cc(C)on1)OCO3	none
O=C(Nc1cccc(F)c1)N1CC=C(c2ccc(Cl)cc2)CC1	CYP2C9 inh 96, CYP2C19 inhib 96, Cav32 inh -7.4
CCC(=O)N(CCC1(C(C)C)CCOC(C)(C)C1)Cc1ccco1 (configuration not stated)	CYP2C19 inhib 58.6
CC(C)c1ccc(C2C3=C(CC(C)(C)CC3=O)NC3=C2C(=O)c2ccccc23)cc1 (configuration not stated)	none
O=C(Nc1ccccc1)c1ccc(CN2CCC(Cc3ccccc3)CC2)cc1	none (no result: CYP2C19 act, CYP2C9 inh, CYP2C19 inhib, CYP2C9 activ)
COc1ccc(OCC(O)Cn2ccnc2C)cc1 (configuration not stated)	none (no result: CYP2C19 act, CYP2C9 inh, CYP2C19 inhib, CYP2C9 activ)
CC(=O)c1ccc(N2CCN(C(=O)C3(S(=O)(=O)c4ccc(Cl)cc4)CC3)CC2)cc1	none
CCCCOC(=O)CSC1=C(C#N)C(c2ccccc2OCC)C(C#N)C(=O)N1 (configuration not stated)	CYP2C9 inh 79
O=C1N[C@@H](Cc2ccccc2)C(=O)N2[C@@H]1C[C@]1(Br)c3ccccc3N(S(=O)(=O)c3ccccc3)[C@H]21	none (no result: CYP2C19 act, CYP2C9 inh, CYP2C19 inhib, CYP2C9 activ)
CCOc1ccc(C2CC(c3ccccc3C)n3nc(N)nc3N2)cc1 (configuration not stated)	none
CCN(CC)C(=O)C1=C(C)NC(=O)NC1c1c(F)cccc1Cl (configuration not stated)	none (no result: Cav32 inh)
COC(=O)c1ccc(NC(=O)CN2CCN(S(=O)(=O)c3cc(Cl)ccc3OC)CC2)cc1	CYP2C19 inhib 95, CYP2C9 activ 2.7 (no result: Cav32 inh)
COc1ccccc1NC(=O)CN1CCN(CC(=O)Nc2ccc(F)cc2)CC1	CYP2C19 inhib 88
CCn1c(C(=O)N2CCC(Cc3ccccc3)CC2)cc2sccc21	CYP2C9 inh 57.7, CYP2C19 inhib 59.3
Cc1cccc(C)c1NC(=S)NC(=O)CCc1ccccc1	CYP2C19 inhib 50
C#CCSc1nnc(-c2cc3c(C(F)(F)F)nn(C)c3s2)n1C	none
CCN1CCN(Cc2nc(N)nc(Nc3ccc(C)c(C)c3)n2)CC1	none
Cc1cc(C(=O)N2CCN(CCc3ccccc3)CC2)no1	none
COc1ccccc1N1C(=O)C2C3C=CC(C3)C2(C)C1=O (configuration not stated)	none
O=C(CSc1nc(-c2cccs2)cc(C(F)(F)F)n1)NCc1ccccc1	CYP2C9 inh 91.1, CYP2C19 inhib 59.9
COc1ccc(OC(C)C(=O)N2CCC(C)CC2)cc1 (configuration not stated)	none
CC1(C)C2CCC1(CS(=O)(=O)N1CCOCC1)C(=O)C2 (configuration not stated)	none
COc1ccc(CC(=O)N2CCCc3ccccc32)cc1	CYP2C19 inhib 55
CCOc1cc(N2CCOCC2)c(OCC)cc1NC(=O)c1cc(-c2ccco2)nc2ccccc12	none
CCn1c2ccccc2c2cc(NC(=O)CSc3nnc(-c4ccc(OC)cc4)n3N)ccc21	none
Fc1cccc(Cl)c1-c1nnc2ccc(N3CCOCC3)nn12	none
O=S(=O)(NCc1ccco1)c1cccc(S(=O)(=O)N2CCCCC2)c1	none
COc1ccc(N2CC(O)=C(c3nc4ccccc4s3)C2=N)c(OC)c1	CYP2C19 inhib 55
CCCCN(CCCNc1ncnc2nc[nH]c12)c1ccccc1	CYP2C9 inh 56.0
Cc1ccc(CNC(=O)CCc2nc(-c3cccs3)no2)cc1	CYP2C9 inh 67.7, CYP2C19 inhib 69.9, Cav32 inh -5.15
CCOc1ccccc1N(CC(=O)NCc1ccc(OC)cc1)S(C)(=O)=O	CYP2C9 inh 62.2, CYP2C19 inhib 88.9
O=C(/C=C/c1ccc(Cl)cc1)N1CCN(c2ncccn2)CC1	none
CCCOc1cccc(CN2CCCCC2c2cccnc2)c1 (configuration not stated)	CYP2C9 inh 83, CYP2C19 inhib 92
CCOC(=O)c1c(NC(=O)c2ccc(N3C(=O)C4C5C=CC(C5)C4C3=O)cc2)sc2c1CCCC2 (configuration not stated)	CYP2C9 inh 66.3
CCCOC(=O)c1cccc(NC(=O)C(C)(C)C)c1	CYP2C9 inh 59, CYP2C19 inhib 79
CC1(C)Cc2ccccc2-c2nnc(-c3ccccn3)n21	none
COc1cc(NC(=O)C2CCN(S(=O)(=O)c3ccc(Cl)cc3)CC2)ccc1-n1cnnn1	none
CC(C)C(OC(=O)C1CCCO1)C(=O)NC1CCCC1 (configuration not stated)	none
O=C(c1ccc(Br)o1)N(Cc1ccccc1)c1ccccn1	CYP2C19 inhib 71.7
CC(Oc1ccc(Cl)cc1Cl)C(=O)NCc1ccncc1 (configuration not stated)	CYP2C9 inh 98, CYP2C19 inhib 100
Cc1ccc(Cl)cc1N1CCN(C(=O)C2(S(=O)(=O)c3ccc(Cl)cc3)CC2)CC1	CYP2C9 inh 88.9, CYP2C19 inhib 83.9, Cav32 inh -6.07
